40 compounds from PubChem BioAssay (Tox21) can be followed below.

Calls of active or inactive are those of the source. Entries that show only a call come without a potency. Calls come from the whole dose curve; as a rule, active = well fitted curve in the direction sought with a large enough effect in the repeat runs; inconclusive = weak or mixed curves; inactive = flat fitted curve, though single readings scatter.

The test can be described thus: qHTS assay to test for compound auto fluorescence at 460 nm (blue) in HEK293 cell free culture (AID 720681). As to conditions: cell-free medium, autofluorescence 405/460 nm (blue); series mostly up to 91.3 µM. An excerpt: U.S. Tox21 Program National Center for Advancing Translational Sciences [NCATS] NIH Chemical Genomics Center [NCGC] U.S. Environmental Protection Agency [EPA] National Institutes of Environmental Health Sciences [NIEHS] National Toxicology Program [NTP] U.S. Food and Drug Administration [FDA] Tox21 Assay Overview: Compound auto fluorescence often interferes with screening of the compound library against various biological targets and signaling pathways. Some of these compounds may have fluorophoric properties. Such properties may interfere with the assay outputs resulting in false positives and/or negatives. To decrease such complications and ensure the compound activities are relevant in terms of biological response, the Tox21 10K compound library was screened for auto fluorescence. From the fluorophores used as reporter signals in our screening assays, the auto fluorescence equivalencies of compounds against three fluorophores have been evaluated: Triamterene, Fluorescein and Rose Bengal sodium for blue, green and red fluorescence, respectively. The fluorescence intensities were measured using Excitation/Emission wavelengths at 405/460nm, 485/535nm and 540/590nm for blue, green and red labels, respectively. This assay includes the blue fluorescence data.
Tox21 Assay Protocol Summary: 5 uL of culture medium (DMEM containing 10% FBS) per well was dispensed into black wall/clear bottom 1536-well plates using a Multidrop Combi Dispenser (ThermoFisher Scientific, Waltham, MA). After 23 nL compound or DMSO vehicle was transferred into assay plate by a pintool work station (Kalypsys, San Diego, CA), fluorescence intensities in the assay plates were measured by an Envision (PerkinElmer, Shelton, CT) plate reader using three labels for measuring blue, green and red fluorescence at […] 460, 535 and 590nm respectively.
A general note: Quantitative high-throughput screening tests each substance at several concentrations.
With `CC(=O)Nc1ccn(C2COC(COC(=O)c3ccccc3)O2)c(=O)n1` (stereo not given), the Potency entry is “inactive”.
On to `O=C(c1ccc(Cl)cc1)c1ccc(Cl)cc1`, for which the Potency entry is “inactive”.
On to `C=CC(C)(O)CC/C=C(/C)CCC=C(C)C` (stereo not given), for which the Potency result is “inactive”.
To `O=S(=O)(O)c1cc(Cl)c(Cl)cc1Cl` belongs “inactive”.
Turning to `Nc1ccccc1Nc1ccccc1`, the Potency entry is “inactive”.
To `O=C(OC1C[C@H]2CC[C@@H](C1)[N+]21CCCC1)C(O)(c1ccccc1)c1ccccc1` (stereo not given in full) belongs “inactive”; to `CCCCCCC/C=C/C=O`, “inactive”; to `Nc1ccc(F)cc1F`, “inactive”.
For the compound `COc1cccc([C@H](O)C2CCN(CCc3ccc(F)cc3)CC2)c1OC`, the Potency result is “inactive”.
In the case of `CC(C)(Cc1c[nH]c2ccccc12)NCC(O)COc1ccccc1C#N` (stereo not given), the Potency entry was “inactive”.
Turning to `CC1(C)C(=O)NC(=O)N1CO`, the Potency result is “inactive”.
Next, `CCOc1cc(OCC)c(C(C)=O)cc1OCC`: “inactive”.
As to `COc1ccc(CN(CCN(C)C)c2ncccn2)cc1`, the Potency result is “inactive”.
Consider `CC1=CC(=C(c2ccc(N)cc2)c2ccc(N)cc2)C=CC1=N`, for which the Potency result was “inactive”.
For `Clc1cc(Cl)c2c(c1)N=C1CCCCCN1C2`, the Potency result is “inactive”.
As to `CC(CCl)OC(C)CCl` (stereo not given), the Potency result is “inactive”.
Next, `Oc1ccc(CCNCCCCCCNCCc2ccccc2)cc1O`: “inactive”.
Turning to `CCOC(C)OCC`, the Potency result is “inactive”.
To `CC(C)(O)C(=O)O` belongs “inactive”; to `O=C(O)c1ccc2cc(O)ccc2c1`, “inactive”; to `CCCCCCCCNC`, “inactive”.
`Nc1ncnc2c1ncn2[C@@H]1O[C@H](CO)[C@@H](O)[C@H]1O`: the Potency entry is “inactive”.
Take `CCC1=C(C)CN(C(=O)NCCc2ccc(S(=O)(=O)NC(=O)NC3CCC(C)CC3)cc2)C1=O` (stereo not given): the Potency entry is “inactive”.
Consider `Cc1ccccc1CCO`, for which the Potency entry was “inactive”.
`O=[N+]([O-])c1ccc(Cl)cc1Cl`: the Potency entry is “inactive”.
`C=CCCC`: the Potency entry is “inactive”.
In the case of `CCC(=O)O[C@@H]1C[C@H]2CC[C@]1(C)C2(C)C`, the Potency entry was “inactive”.
As for `S=c1[nH][nH]c(=S)s1`, the Potency entry is “inactive”.
`CC(=O)Nc1ccccc1O`: the Potency entry was “inactive”.
`CC(=O)Nc1cccc(N)c1`: the Potency result is “inactive”.
As for `CCC(C)C1N=C(C)C(C)S1` (stereo not given), the Potency result was “inactive”.
`O=C(O)c1ccncc1`: the Potency entry was “inactive”.
Consider `COC(=O)Cc1cccc2ccccc12`, for which the Potency entry was “inactive”.
Consider `COC(=O)/C=C/C(C)=C\C=C\C(C)=C\C=C\C=C(C)\C=C\C=C(C)\C=C\C(=O)O`, for which the Potency result is “inactive”.
As to `O=C(Nc1ccc2c(c1)Cc1ccccc1-2)C(F)(F)F`, the Potency result is “inactive”.
`COc1ccc(C(=O)c2ccc(C)cc2)c(O)c1`: the Potency entry is “inactive”.
As for `CCCCCCCCCCCCN1CCOCC1`, the Potency entry is “inactive”.
With `CC1=C(C)C(=O)C(CCCCC#CCCCC#CCO)=C(C)C1=O`, the Potency entry was “inactive”.
Consider `OCCOc1cccc(OCCO)c1`, for which the Potency result is “inactive”.
Take `C[C@H](CN1CCCC1)C(=O)c1ccc(C(F)(F)F)cc1`: the Potency result was “inactive”.
